Test results from PubChem BioAssay.
Records with an inconclusive call do not appear. The list shows a part of the results. Calls of active or inactive are those of the source. Rule as the data show it, unless noted: active = response below about 74% or above about 130%; inactive = in between.

Tests used:
[1] = rapamycin-like changes in RPL19A-GFP expression – cell-based, S. cerevisiae, multiplex flow cytometry, primary screen (AID 1862; in the data active = percent of DMSO control GFP below about 86%;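 also: lower values mimic rapamycin by blocking the RPL19A rise seen in DMSO cells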); details: S. cerevisiae RPL19A-GFP strain, flow cytometry fluorescence, 3 h; at 10 µM; stronger effect = lower value
[2] = TOR pathway GLN3 branch reporter MEP2-GFP changes – S. cerevisiae, multiplex flow cytometry, primary screen (AID 1867;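 active = GFP response, as percent of the DMSO control, above the screen-wide mean plus 3 SD, about 139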;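 also: median GFP channel fluorescence of barcode-gated MEP2-GFP cells measured by flow cytometry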); details: S. cerevisiae MEP2-GFP strain, 3 h, at 10 µM, stronger effect = higher value, 100% means same as DMSO wells
[3] = TOR pathway RTG branch CIT2 reporter changes – S. cerevisiae, GFP fusion, multiplex flow cytometry, primary screen (AID 1870;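 active = percent response above a set limit, the screen-wide mean plus 3 SD, cut at about 130% in these data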;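 also: barcoded CIT2-GFP strain pooled with four other GFP strains with rapamycin as positive control; median GFP fluorescence per well over plate mean of DMSO wells so 100% = DMSO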); details: S. cerevisiae CIT2-GFP expression, 3 h, at 10 µM, stronger effect = higher value
[4] = TOR pathway LAP4-GFP level changes – S. cerevisiae, multiplex flow cytometry, primary screen (AID 1873;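 active = GFP signal, as percent of the solvent control, above the screen mean plus 3 SD, about 149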); details: S. cerevisiae LAP4-GFP expression, 3 h, at 10 µM, stronger effect = higher value
[5] = yeast AGP1-GFP level changes, GLN3 branch – cell-based, multiplex flow cytometry, S. cerevisiae, primary screen (AID 1887;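 active = GFP signal above the screen-wide mean plus 3 SD, that is over about 124.5% of the solvent control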;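 also: AGP1-GFP fusion strain of S. cerevisiae within a five-strain barcoded multiplex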); details: 3 h, at 10 µM, stronger effect = higher value
[6] = hit retest on RPL19A-GFP reporter strain – cell-based, S. cerevisiae, flow cytometry, cherry picks, mother/daughter gates, confirmation (AID 2270;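 active = GFP response below 50% of the DMSO control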); details: 3 h, at 10 µM, stronger effect = lower value, 100 = same GFP as DMSO wells
[7] = yeast TOR pathway reporter LAP4-GFP change – cell-based, cherry picks, flow cytometry, mother/daughter gates, confirmation (AID 2271;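 active = GFP response above 150% of the DMSO control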;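 also: ratio of sample to DMSO plate mean so 100% equals DMSO level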); details: S. cerevisiae LAP4-GFP strain, 3 h, at 10 µM, stronger effect = higher value, 100 means same as DMSO control
[8] = TOR pathway reporter MEP2-GFP, retest of hits – S. cerevisiae, flow cytometry GFP, cherry picks, confirmation (AID 2272;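 active = GFP response above 150% of the DMSO control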;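 also: ratio of well signal to plate DMSO mean so 100% equals DMSO level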); details: S. cerevisiae MEP2-GFP strain, 3 h, at 10 µM, stronger effect = higher value
[9] = TOR pathway CIT2 reporter hit retest – S. cerevisiae, GFP fusion, cherry picks, mother/daughter gates, confirmation (AID 2274;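 active = GFP response above 150% of the DMSO level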); details: S. cerevisiae CIT2-GFP strain, flow cytometry, 3 h, at 10 µM, stronger effect = higher value
[10] = reduced mouse 2C T cell binding to pMHC/ICAM-1 vesicles – MLPCN validation set, flow cytometry, LFA-1/ICAM-1 modulator project, pilot screen (AID 2523;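 active = response below a set limit, under 55% cells CD8-positive and vesicle-bound, and CD8 cells' 90th-percentile brightness under 279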;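 as to vesicle binding response: mean PE anti-B7-1 fluorescence of CD8+ cells relative to row control; 100% = QL9-loaded vesicles with DMSO vehicle in the same plate row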); details: 2C mouse CD8+ T cells, at 7 µM, stronger effect = lower value; double positive events: measured here: CD8+/vesicle+ event percentage
[11] = target: Regulator of G-protein signaling 16 (Homo sapiens) (UniProt O15492); test: small molecules altering RGS protein interactions with GNAO1 – biochemical, multiplexed beads, flow cytometry, RGS4/7/8/16/19, primary screen (AID 1504); details: multiplexed bead flow cytometry, measured here: RGS16 interaction, at 10 µM;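 also: fluorescently labeled Galpha-o bound to GDP with aluminium fluoride binding biotinylated RGS beads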
[12] = target: Regulator of G-protein signaling 19 (Homo sapiens) (UniProt P49795); test: as above; details: multiplexed bead flow cytometry, measured here: RGS19 interaction, at 10 µM
[13] = target: Regulator of G-protein signaling 7 (Homo sapiens) (UniProt P49802); test: as above; details: multiplexed bead flow cytometry, measured here: RGS7 interaction, at 10 µM
[14] = target: Regulator of G-protein signaling 8 (Homo sapiens) (UniProt P57771); test: as above; details: multiplexed bead flow cytometry, measured here: RGS8 interaction, at 10 µM
[15] = interference with biotin-avidin bead interaction – biochemical, flow cytometry, bead-based, counter-screen for RGS protein interaction modulators (AID 1783;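 active = inhibition above 50%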;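 also: median green fluorescence of gated singlet beads compared with DMSO control wells; 0% = DMSO wells and 100% = complete loss of bead fluorescence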); details: streptavidin beads, fluorescein-biotin binding; at 10 µM, stronger effect = higher value
[16] = target: Guanine nucleotide-binding protein G(o) subunit alpha (Homo sapiens) (UniProt P09471); test: retest of RGS8-Galphao interaction hits – biochemical, multiplexed bead flow cytometry, single concentration, confirmation (AID 1836; in the data active = binding response below about 72% or above about 130%; inactive = in between;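 also: Galphao activated as GDP AlF4 complex before binding bead RGS8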); details: bead-based flow cytometry RGS8-Galphao binding, fluorescence; at 10 µM; actives lie on both sides
Guanine nucleotide-binding protein G(o) subunit alpha (Homo sapiens), sequence (P09471 whole entry, looked up): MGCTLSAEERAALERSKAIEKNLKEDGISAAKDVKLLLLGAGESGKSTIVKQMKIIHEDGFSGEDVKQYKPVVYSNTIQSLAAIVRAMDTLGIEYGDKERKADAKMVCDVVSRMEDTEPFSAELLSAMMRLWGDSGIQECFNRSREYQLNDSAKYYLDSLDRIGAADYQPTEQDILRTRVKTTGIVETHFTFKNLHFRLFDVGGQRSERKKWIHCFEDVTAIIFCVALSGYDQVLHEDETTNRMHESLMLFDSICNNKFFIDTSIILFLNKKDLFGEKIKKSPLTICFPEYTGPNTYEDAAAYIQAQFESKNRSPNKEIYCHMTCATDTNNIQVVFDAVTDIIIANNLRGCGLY

[17] = target: Guanine nucleotide-binding protein G(o) subunit alpha (Homo sapiens) (UniProt P09471); test: retest of RGS7-Galphao interaction hits – biochemical, multiplexed bead flow cytometry, single concentration, confirmation (AID 1837; in the data active = response below about 75% or above about 130%; inactive = in between;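 also: fluorescent Galphao activated with GDP and aluminum fluoride binding bead-coupled RGS7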); details: bead-based flow cytometry RGS7-Galphao binding; at 10 µM; actives lie on both sides
[18] = target: Regulator of G-protein signaling 16 (Homo sapiens) + Guanine nucleotide-binding protein G(o) subunit alpha (Homo sapiens) (UniProt O15492+P09471); test: RGS16 and Galphao interaction regulators – biochemical, single concentration, multiplexed bead flow cytometry, confirmation (AID 1838); details: bead-based flow cytometry, at 10 µM, actives lie on both sides;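 also: Galphao activated as the GDP aluminium fluoride complex binding bead-coupled RGS16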
Regulator of G-protein signaling 16 (Homo sapiens) + Guanine nucleotide-binding protein G(o) subunit alpha (Homo sapiens), sequence (O15492 whole entry, looked up): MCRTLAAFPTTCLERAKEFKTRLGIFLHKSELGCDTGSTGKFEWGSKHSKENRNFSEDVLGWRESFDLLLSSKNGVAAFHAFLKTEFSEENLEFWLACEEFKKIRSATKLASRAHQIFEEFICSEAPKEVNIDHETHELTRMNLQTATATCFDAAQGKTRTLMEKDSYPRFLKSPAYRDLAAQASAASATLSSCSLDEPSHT
Regulator of G-protein signaling 16 (Homo sapiens) + Guanine nucleotide-binding protein G(o) subunit alpha (Homo sapiens), sequence (P09471 whole entry, looked up): as the sequence (P09471 whole entry, looked up) above

[19] = target: Guanine nucleotide-binding protein G(o) subunit alpha (Homo sapiens) (UniProt P09471); test: RGS4 and Galphao interaction regulators – biochemical, single concentration, multiplexed bead flow cytometry, confirmation (AID 1840; in the data active = binding response below about 74% or above about 130%; inactive = in between); details: at 10 µM, actives lie on both sides
[20] = target: Guanine nucleotide-binding protein G(o) subunit alpha (Homo sapiens) + Regulator of G-protein signaling 19 (Homo sapiens) (UniProt P09471+P49795); test: RGS19 interaction with Gαo, hit retest – biochemical, single point, multiplexed bead flow cytometry, confirmation (AID 1841; in the data active = response below about 50% or above about 160%; inactive = in between;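 also: 100% = no compound control and 0% = blank background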); details: bead-based flow cytometry RGS19-Galphao binding; at 10 µM; actives lie on both sides
Guanine nucleotide-binding protein G(o) subunit alpha (Homo sapiens) + Regulator of G-protein signaling 19 (Homo sapiens), sequence (P09471 whole entry, looked up): as above
Guanine nucleotide-binding protein G(o) subunit alpha (Homo sapiens) + Regulator of G-protein signaling 19 (Homo sapiens), sequence (P49795 whole entry, looked up): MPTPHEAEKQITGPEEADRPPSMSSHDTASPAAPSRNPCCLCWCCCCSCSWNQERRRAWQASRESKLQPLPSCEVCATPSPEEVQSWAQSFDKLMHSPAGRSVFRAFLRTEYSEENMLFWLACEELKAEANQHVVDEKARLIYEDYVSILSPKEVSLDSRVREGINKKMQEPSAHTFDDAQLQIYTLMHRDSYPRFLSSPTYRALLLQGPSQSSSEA

[21] = measured here: daughter cell gate
[22] = measured here: mother cell gate
[23] = measured here: daughter cell gate response
[24] = measured here: mother cell gate response

CC(=O)Nc1ccccc1O
percent of DMSO control GFP [1]: 87.8% (inactive) | GFP response vs DMSO [2]: 152% (active) | percent response of DMSO control [3]: 102% (inactive) | GFP response vs DMSO [4]: 85.3% (inactive) | GFP response, % of DMSO [5]: 86.6% (inactive) | GFP response vs DMSO [6]: 99% (inactive) | GFP response vs DMSO [6, 21]: 101% | GFP response vs DMSO [6, 22]: 99.8% | GFP response relative to DMSO [7]: 93.8% (inactive) | GFP response relative to DMSO [7, 23]: 98.7% | GFP response relative to DMSO [7, 24]: 93.1% | GFP response vs DMSO [8]: 100% (inactive) | GFP response, % of DMSO [9]: 110% (inactive) | GFP response, % of DMSO [9, 21]: 105% | GFP response, % of DMSO [9, 22]: 113% | double positive events [10]: 61.6% | vesicle binding response [10]: 142% (inactive)

Cc1cc2nc(C)n(CCCNC(=O)Nc3ccccc3)c2cc1C
RGS16–Galpha-o binding response [11]: 283% | RGS19–Galpha-o binding response [12]: 94.8% | RGS7–Galpha-o binding response [13]: 180% | RGS8–Galpha-o binding response [14]: 170% | inhibition [15]: -0.5% (inactive) | binding response (% of control) [16]: 102% (inactive) | response (percent of control binding) [17]: 104% (inactive) | response (% of control binding) [18]: 103% (inactive) | binding response (% of control) [19]: 104% (inactive) | response (percent of control binding) [20]: 97.2% (inactive)

CCN(CC)CCn1cnc2c1c(=O)n(CCOC(=O)c1cc(OC)c(OC)c(OC)c1)c(=O)n2C
RGS16–Galpha-o binding response [11]: 147% | RGS19–Galpha-o binding response [12]: 76.4% | RGS7–Galpha-o binding response [13]: 13% | RGS8–Galpha-o binding response [14]: 131% | inhibition [15]: -0.6% (inactive) | binding response (% of control) [16]: 104% (inactive) | response (percent of control binding) [17]: 103% (inactive) | response (% of control binding) [18]: 104% (inactive) | binding response (% of control) [19]: 105% (inactive) | response (percent of control binding) [20]: 108% (inactive)

Cc1c(Br)cc(C(=O)N2CCCCCC2)c(C)c1C
inhibition [15]: -0.3% (inactive) | binding response (% of control) [16]: 102% (inactive) | response (percent of control binding) [17]: 102% (inactive) | response (% of control binding) [18]: 102% (inactive) | binding response (% of control) [19]: 102% (inactive) | response (percent of control binding) [20]: 104% (inactive)

C=CCNc1nc(N)c(C(=C(C#N)C#N)c2ccccc2)s1
inhibition [15]: 0.8% (inactive) | binding response (% of control) [16]: 98.2% (inactive) | response (percent of control binding) [17]: 87.1% (inactive) | response (% of control binding) [18]: 99% (inactive) | binding response (% of control) [19]: 95.9% (inactive) | response (percent of control binding) [20]: 113% (inactive)

CC(=O)CSc1ncnc2c1cnn2-c1ccccc1
percent of DMSO control GFP [1]: 90.6% (inactive) | GFP response vs DMSO [2]: 116% (inactive) | percent response of DMSO control [3]: 92.6% (inactive) | GFP response vs DMSO [4]: 77.6% (inactive) | GFP response, % of DMSO [5]: 87.3% (inactive) | GFP response vs DMSO [6]: 100% (inactive) | GFP response vs DMSO [6, 21]: 97.6% | GFP response vs DMSO [6, 22]: 100% | GFP response relative to DMSO [7]: 106% (inactive) | GFP response relative to DMSO [7, 23]: 101% | GFP response relative to DMSO [7, 24]: 106% | GFP response vs DMSO [8]: 99% (inactive) | GFP response, % of DMSO [9]: 93% (inactive) | GFP response, % of DMSO [9, 21]: 92% | GFP response, % of DMSO [9, 22]: 91.9% | double positive events [10]: 57.9% | vesicle binding response [10]: 221% (inactive)

CN(C)CCN(Cc1ccccc1)c1ccccn1
percent of DMSO control GFP [1]: 94.8% (inactive) | GFP response vs DMSO [2]: 140% (active) | percent response of DMSO control [3]: 97.9% (inactive) | GFP response vs DMSO [4]: 85.3% (inactive) | GFP response, % of DMSO [5]: 93.3% (inactive) | GFP response vs DMSO [6]: 96.8% (inactive) | GFP response vs DMSO [6, 21]: 98.1% | GFP response vs DMSO [6, 22]: 97.9% | GFP response relative to DMSO [7]: 101% (inactive) | GFP response relative to DMSO [7, 23]: 99.2% | GFP response relative to DMSO [7, 24]: 99.3% | GFP response vs DMSO [8]: 100% (inactive) | GFP response, % of DMSO [9]: 98.3% (inactive) | GFP response, % of DMSO [9, 21]: 99.1% | GFP response, % of DMSO [9, 22]: 98.5% | double positive events [10]: 62.3% | vesicle binding response [10]: 269% (inactive)
